Compound activity (PubChem)
This is a sample that favours compounds with a hit; in the whole collection about 3.1% have one here.
BoNT-F LC inh = BoNT/F light chain protease inhibitors, primary screen, biochemical, flow cytometry, MLPCN library | inhibition, % at 10 µM | Multiplex microsphere protease cleavage assay | actives 0.22% (n = 360,000) | AID 588497, 2011 | Botulinum neurotoxin type F light chain protease (Clostridium botulinum); in the data active = inhibition above about 35%, passing the limit was not always enough; inconclusive = no clear call, values can overlap the other calls; also: plate controls were buffer without enzyme for full effect and enzyme alone for no effect
BoNT A protease = BoNT/A light chain protease inhibitors, primary screen, biochemical, flow cytometry, MLPCN library | multiplex microsphere protease substrate cleavage | inhibition, % at 10 µM | AID 588499, 2011 | actives 0.17% (n = 360,000); also: plate controls were buffer without enzyme for full effect and enzyme alone for no effect
Anthrax LF inh2 = Bacillus anthracis LF protease inhibitors, primary screen, biochemical, multiplex microsphere, MLPCN library. Lethal factor (Bacillus anthracis), P15917. actives 0.12% (n = 360,000). inhibition, % at 10 µM. multiplex microsphere protease cleavage assay; also: plate controls were buffer without enzyme for full effect and enzyme alone for no effect
Target sequence (P15917 whole entry, looked up): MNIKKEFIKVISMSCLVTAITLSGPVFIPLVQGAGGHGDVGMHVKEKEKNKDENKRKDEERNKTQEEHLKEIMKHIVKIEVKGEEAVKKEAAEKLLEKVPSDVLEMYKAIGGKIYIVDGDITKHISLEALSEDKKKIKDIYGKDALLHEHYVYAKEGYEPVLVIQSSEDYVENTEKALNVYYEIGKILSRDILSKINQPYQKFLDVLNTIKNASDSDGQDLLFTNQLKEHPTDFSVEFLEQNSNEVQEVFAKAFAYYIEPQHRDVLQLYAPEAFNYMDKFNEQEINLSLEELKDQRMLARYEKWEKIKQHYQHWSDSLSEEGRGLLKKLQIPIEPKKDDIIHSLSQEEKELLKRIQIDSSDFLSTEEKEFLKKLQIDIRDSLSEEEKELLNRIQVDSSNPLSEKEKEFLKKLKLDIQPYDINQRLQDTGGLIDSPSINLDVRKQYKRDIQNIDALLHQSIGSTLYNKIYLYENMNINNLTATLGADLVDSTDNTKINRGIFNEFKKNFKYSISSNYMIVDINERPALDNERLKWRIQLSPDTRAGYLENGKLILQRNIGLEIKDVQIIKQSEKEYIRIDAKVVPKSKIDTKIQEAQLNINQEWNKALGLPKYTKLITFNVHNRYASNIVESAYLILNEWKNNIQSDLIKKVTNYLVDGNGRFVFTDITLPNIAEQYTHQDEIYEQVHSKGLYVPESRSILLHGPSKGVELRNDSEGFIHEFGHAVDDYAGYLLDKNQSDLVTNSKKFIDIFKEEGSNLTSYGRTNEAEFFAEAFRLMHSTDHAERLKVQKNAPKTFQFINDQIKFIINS
Autofluor counter = flagged as autofluorescent in microsphere protease counterscreen | fluorescence intensity (test concentration not listed) | actives 3.1% (n = 360,000) | compound autofluorescence counterscreen, microsphere flow cytometry; hits give high values; in the data active = fluorescence intensity above about 16000; inconclusive = no clear call, values can overlap the other calls
SSB-PriA inh = inhibitors of Klebsiella pneumoniae PriA binding to SSB C-terminal tail, primary screen, biochemical, AlphaScreen; PriA–SSB C-terminal tail interaction (Klebsiella pneumoniae); AlphaScreen SSBct-PriA binding, biotinylated peptide; inhibition, % at 33 µM; actives 0.6% (n = 430,000); AID 1272365, 2023; in the data active = inhibition mostly above about 37%, no sharp cut-off; inactive = mostly below about 20%;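 also: plate controls were negative control peptide for no effect and reference peptide for full effect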
* marks the source's active call; other numbers are inactive results; ? = inconclusive; . = no result given. Rule as the data show it, unless noted: active = inhibition above about 30%; inconclusive = no clear call, values can overlap the other calls; inactive = below that.

SMILES	BoNT-F LC inh	BoNT A protease	Anthrax LF inh2	Autofluor counter	SSB-PriA inh
Cn1nc(CN(Cc2ccco2)C(=O)COc2cccc3c2OC(C)(C)C3)c2c1CCC2	.	.	.	.	19
Cc1ccc(NC(C#N)c2ccccc2OCc2ccccc2)cc1 (configuration not stated)	-7	?	-2	23322*	-13
CCOC(=O)c1ccc(NC2=CC(=O)CC(c3ccco3)C2)cc1 (configuration not stated)	-5	0	2	3591	-1
C=CCSc1nc(=O)n2cccc(C)c2n1	-3	-2	-6	21125*	5
Cc1ccccc1-n1c(=O)c(C#N)cc2c(=O)n3ccccc3nc21	-7	?	0	21339*	-16
COc1ccc(SCC(=O)Nc2nnc(-c3ccc(S(=O)(=O)N(C)C)cc3)o2)cc1	.	.	.	.	-6
Cc1cccc(N=Nc2c(N)n[nH]c2-c2ccc(Cl)cc2)c1	-2	1	-6	20404*	21
CC(C)C(=O)c1cc2c(cc1NC(=O)c1cccs1)OCCO2	-4	-2	-4	23207*	-21
CCOc1cc(C2C(C(=O)N3CCCCC3)=C(C)NC3=C2C(=O)CCC3)cc(Br)c1O (configuration not stated)	-5	-3	-1	24537*	-6
COCCCNC(=O)CSc1nc2cc3c(cc2c(=O)n1CCCC(=O)NCc1ccc(OC)cc1)OCO3	-10	-1	-6	4512	0
O=C(Cn1nc(-c2ccccc2)ccc1=O)NCCN1CCN(Cc2ccccc2)CC1	-4	-1	-9	6531	-11
Cc1cccc(C)c1NC(=O)CSc1nnc(Cn2nnc(-c3ccccc3)n2)n1-c1ccccc1	0	?	1	19692*	1
O=C(NCCn1nc(-n2cncn2)ccc1=O)c1cnn(-c2ccccc2)n1	.	.	.	.	14
C=CCCC(=O)NCC(OC)c1cccc(OC)c1 (configuration not stated)	.	.	.	.	-17
CCc1ccc(N2C(=O)/C(=C/c3cccs3)N(CC(=O)OC)C2=S)cc1	3	?	-1	23041*	-24
O=C(CN(Cc1cccs1)C(=O)CN1C(=O)COc2ccccc21)NCc1ccco1	7	7	-6	19004*	-5
COc1ccc(C(=O)N2CCN=C2SCc2ccccc2)c(OC)c1	.	.	.	.	3
CCOCCCn1c(SCC(=O)NCc2ccco2)nc2c(sc3ccccc32)c1=O	6	0	-11	9584	0
O=C(CCC(=O)OCC(=O)c1ccc(Br)cc1)Nc1ccc(Br)c2cccnc12	3	3	-8	18928*	-2
COc1ccc(/C=C/C(=O)NC(=S)NNC(=O)c2cnccn2)cc1	?	-4	4	4617	-7
Oc1c(Cl)cc(Cl)cc1C=Nc1nc(-c2ccc(Cl)cc2)cs1	.	.	.	.	-14
COC(=O)c1ccc(/C=C/C(=O)c2ccc(OC)cc2)cc1	1	0	0	22281*	4
Cc1nnc(SCC(=O)Nc2nsc(-c3ccccc3)n2)s1	-6	-5	-6	21832*	-1
NC(=Nc1nc2ccccc2o1)NC(=O)c1ccc(Cl)cc1	.	.	.	.	-8
O=C(Nc1ccccc1C(F)(F)F)N1CC(c2nc(-c3ccc[nH]c3=O)no2)C1	.	.	.	.	-20
SMILES	BoNT-F LC inh	BoNT A protease	Anthrax LF inh2	Autofluor counter	SSB-PriA inh
Cn1cccc1-c1cc(C(=O)N/N=C/c2cccc(Br)c2)[nH]n1	.	.	.	.	47*
COc1ccc(NC(=S)NNC(=O)OC(C)(C)C)cc1OC	-4	?	-3	24133*	4
Cc1cc(C(F)(F)F)c(C#N)c(SCC(=O)NC(C)(C)C)n1	-7	-4	-2	25162*	-8
Cc1csc(C(=O)O)c1NC(=O)c1ccc(F)cc1	-12	0	4	3044	-3
COC(=O)c1ccc2c(=O)n(Cc3ccco3)c(SCC(=O)Nc3ccc(C)c(Cl)c3)nc2c1	-1	-1	-2	23373*	-3
c1ccc(CN2CCc3[nH]c4ccccc4c3C2)cc1	-28	0	-9	4543	-2
COc1cc(C(=O)OCC(=O)Nc2ccc(F)cc2F)cc(OC)c1OC	-4	?	-10	20961*	-5
CCOc1ncccc1C(=O)Nc1nnc(C)s1	3	0	-5	4359	9
O=C(CN1CCC(c2nc(-c3cccs3)no2)CC1)Nc1cc(F)ccc1F	.	.	.	.	5
CCCCc1ccc(-n2c(=O)c3ccccc3c3ccccc3c2=O)cc1	.	.	.	.	5
COc1ccc2c(=O)cc(-c3ccccc3F)oc2c1	46*	5	2	3780	2
NS(=O)(=O)c1ccc(NC(=O)CSc2ccc3ccccc3n2)cc1	-2	-1	-1	16858*	-1
CC(C)Cc1nc2oc3c(NCC4CCCO4)ncnc3c2c2c1CCC2 (configuration not stated)	3	?	2	18869*	-8
CC1CC(=O)N(Cc2ccccc2)c2ccccc2N1C=O (configuration not stated)	0	0	-5	20499*	-3
CCCCn1nnnc1NCc1ccc(N(CC)CC)cc1	-3	-2	-4	23951*	-22
Cn1c(=O)c2c(ncn2CN2CCCCCC2)n(C)c1=O	.	.	.	.	-8
Cc1cccc(NC(=O)Nc2ccc3c(c2)N(C)C(=O)CS3)n1	-13	-1	-2	5999	104*
Cc1ccc(NC(=O)C(=O)NCCCN2CCOCC2)cc1F	.	.	.	.	-6
Cc1noc(C)c1CN(C(=S)NC(C)C)c1ccccc1	-3	0	0	2129	10
Cc1nc2ccc(NS(=O)(=O)Cc3ccccc3)cc2c(=O)n1-c1ccc(F)cc1	.	.	.	.	-20
O=C(OCn1ncc(Br)c(Br)c1=O)c1ccccc1Cl	-22	1	-4	3438	-9
Cc1sc(-c2ccccn2)nc1OC(=O)c1ccc(Cl)c(Cl)c1	-3	-1	0	23143*	-13
Cc1nc2nc(C)c(CCC(=O)NCc3ccc4c(c3)OCO4)c(C)n2n1	-10	?	-3	17817*	1
O=C(CCS(=O)(=O)c1ccc(Cl)cc1)Nc1nnc(-c2ccc3c(c2)OCCO3)o1	.	.	.	.	2
CC1(C)NC(=O)N(CC(=O)Nc2nc(-c3ccc(F)cc3)cs2)C1=O	1	3	-8	18087*	-19
CS(=O)(=O)N1N=C(c2ccsc2)CC1c1ccco1 (configuration not stated)	.	.	.	.	-31
O=C(c1ccccc1)c1cc(Cl)ccc1NC(=O)c1c(F)cccc1F	.	.	.	.	-10
